Measurements reported in PubChem BioAssay.
A number with no mark means an inactive call. Calls of active or inactive are those of the source.

Assay: CREB reporter modulators under forskolin, primary screen, cell-based, PC12, CRE-LacZ reporter, forskolin-stimulated (AID 1146);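 note: PC12 cells with 6xCRE LacZ reporter stimulated by forskolin 10 µM; beta-galactosidase reporter signal reflecting CREB driven transcription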
Settings: luminescence, 4.5 h, higher = more signal, called active from +8 up or from −8 down

Compound | z-score
O=C1C2C=CC(C(O)C3CCCCC3)N(Nc3ccc([N+](=O)[O-])cc3)C2C(=O)N1c1ccccc1 (stereo not given) | 1.13
C=CCNC(=O)[C@H]1[C@@H]2C(=O)O[C@@H](c3ccccc3)[C@@H](c3ccccc3)N2[C@@H](c2ccc(OCCO)cc2)[C@]12C(=O)N(C(=O)OCCOC)c1ccccc12 | 9.23 (active)
O=C1C2C=CC(C(O)c3c(F)cccc3Cl)N(Nc3ccccc3)C2C(=O)N1c1ccccc1 (stereo not given) | -0.0349
CC(C)c1ccc(NN2C(C(O)c3cc(C(F)(F)F)cc(C(F)(F)F)c3)C=CC3C(=O)N(c4ccccc4)C(=O)C32)cc1 (stereo not given) | 0.849
[N-]=[N+]=NCc1ccccc1C[C@]1(C(=O)O)N=C(c2ccc(OCCCO)cc2)O[C@H]1c1ccccc1N=[N+]=[N-] | 0.987
O=C1O[C@H](c2ccccc2)[C@H](c2ccccc2)N2[C@H]1[C@@H](C(=O)NC[C@H](O)c1ccccc1)[C@]1(C(=O)Nc3ccccc31)[C@H]2c1ccc(OCCO)cc1 | -0.499
COC(=O)[C@@]1(Cc2ccc(F)cc2)[C@H]2c3cc(C(=O)N4CCCC4)n(Cc4ccc(C)o4)c3C[C@H]2CN1C(=O)c1ccccc1 | -1.19
COc1ccc([Si](C)(C)[C@H]2[C@H](CCn3cc([C@H](O)c4ccccc4)nn3)O[C@@]3(C(=O)N(Cc4cccc(N5CCOC5=O)c4)c4ccccc43)[C@@H]2C)cc1 | 1.32
COc1ccc(CCNC(=O)[C@@]2(C)c3ccccc3C(=O)N(Cc3cc(F)cc(C(F)(F)F)c3)[C@H]2c2ccc(CO)cc2)cc1 | -1.28
O=C1O[C@@H](c2ccccc2)[C@@H](c2ccccc2)N2[C@@H](c3ccc(OCCO)cc3)[C@]3(C(=O)Nc4ccccc43)[C@@H](C(=O)NC[C@H](O)c3ccccc3)[C@H]12 | 2.97
C=C(/C(=C/C[C@@H](OC(C)=O)c1ccc(OCCO)cc1)c1cnc2ccccc2c1)C(C)C | -0.45
O=C1OCC=C[C@H]2OC34C=CCN(CCN5CCOCC5)C(=O)[C@H]3N(CCCO)C(=O)[C@@H]4[C@@H]12 (stereo not given in full) | 1.5
C=CC[C@]1(C(=O)NCCCOC)N=C(c2ccc(OCCCO)cc2)O[C@H]1c1ccccc1N=[N+]=[N-] | -1.5
COCC(=C=CC[C@H](O)c1ccccc1OCCO)C[C@H](O)c1cc(Cl)cc(Cl)c1O | -0.753
COC(=O)c1c(CC[C@@H](CO)NC(=O)N2CCC[C@H]2Cn2cc(-c3ccccn3)nn2)oc(C(C)=O)c1C(=O)OC | -0.0037
C=CCN(Cc1ccccc1)C(=O)C(c1cccs1)N(CCOCCO)C(=O)/C=C\C(=O)O (stereo not given) | -0.949
CCN(CC)c1ccc(N2CC=CC34O[C@@H]5/C=C\CCCOC(=O)C5[C@H]3C(=O)N(CCO)[C@@H]4C2=O)cc1 (stereo not given in full) | -0.462
C=CC[C@@]1(C(N)=O)N=C(c2ccc(OCCCO)cc2)O[C@@H]1c1ccccc1CN=[N+]=[N-] | -1.35

Compound | z-score
O=C1c2ccccc2[C@](Cc2ccccc2I)(C(=O)NC2CC2)[C@H](c2ccc(CO)cc2)N1C1CCCCC1 | 0.424
O=C(NCc1ccccc1)[C@@]1(CCS(=O)(=O)c2ccccc2)N=C(c2ccc(OCCCO)cc2)O[C@H]1c1ccccc1 | -0.516
CCCCCN1CC=CC23O[C@@H]4/C=C\CCCOC(=O)C4[C@H]2C(=O)N(CCCO)[C@@H]3C1=O (stereo not given in full) | -0.812
C=CCNC(=O)[C@@H]1[C@H]2C(=O)O[C@H](c3ccccc3)[C@H](c3ccccc3)N2[C@H](c2ccccc2OCCO)[C@@]12C(=O)N(C(=O)OCCOC)c1ccc(C#CCNC(N)=O)cc12 | 0.447
COCCOC(=O)N1C(=O)[C@@]2(c3cc(C#CCCO)ccc31)[C@H](C(=O)N1CCN(c3ncccn3)CC1)[C@H]1C(=O)O[C@H](c3ccccc3)[C@H](c3ccccc3)N1[C@@H]2c1ccccc1OCCO | -0.228
COc1ccc(CCN2C(=O)[C@@]3(c4ccc([N+](=O)[O-])cc4)CC(=O)N(C4CCCCC4)[C@@H]3c3ccc(CO)cc32)cc1 | 0.86
CCOC(=O)C[C@H]1[C@H](OC(=O)c2ccc(C(=O)c3ccccc3)cc2)[C@@H](NC(=O)c2ccc(-c3ccccc3)cc2)c2cc(OCCCO)ccc2N1C(=O)c1ccccc1 | -0.254
COC(=O)C(CC#Cc1ccc2c(c1)[C@]1(C(=O)N2)[C@H](c2ccc(O)cc2)N2[C@H](c3ccccc3)[C@H](c3ccccc3)OC(=O)[C@H]2[C@@H]1C(=O)Nc1nc2ccccc2s1)C(=O)OC | -0.5
O=C1[C@H]2C=C(Br)[C@H](C[C@@H]2OCCCCO)[C@@]12CO2 | 0.533
Cc1ccc(C(C)CC(O)C2C=CC3C(=O)N(c4ccccc4)C(=O)C3N2Nc2ccc([N+](=O)[O-])cc2)o1 (stereo not given) | 0.812
COCCOC(=O)N1C(=O)[C@@]2(c3cc(C#CCCO)ccc31)[C@H](C(=O)Nc1nc3ccccc3s1)[C@H]1C(=O)O[C@H](c3ccccc3)[C@H](c3ccccc3)N1[C@@H]2c1ccc(OCCO)cc1 | -0.432
CCCCC(O)C1C=CC2C(=O)N(c3ccccc3)C(=O)C2N1Nc1ccccc1F (stereo not given) | 0.569
[N-]=[N+]=Nc1ccccc1C[C@]1(C(=O)NCC(O)CO)N=C(c2ccc(OCCCO)cc2)O[C@H]1c1ccccc1N=[N+]=[N-] (stereo not given in full) | -1.49
C=C(CCCC)/C(=C/C[C@@H](OC(C)=O)c1ccccc1OCCO)c1cnc2ccccc2c1 | -0.185
OC([C@@H]1CC(c2ccccc2)=NO1)[C@H]1CC(c2ccccc2)=NO1 (stereo not given in full) | -0.487
[N-]=[N+]=NCc1ccccc1[C@H]1OC(c2ccc(OCCCO)cc2)=N[C@@]1(Cc1ccccc1)C(=O)NCc1ccccc1 | -0.157
O=C(NCc1ccccc1)[C@@H]1c2ccccc2C(=O)N(CC23CC4CC(CC(C4)C2)C3)[C@H]1c1ccc(CO)cc1 | 0.707
